The text below walks through data of ChEMBL document CHEMBL3988442, “University of Dundee, Small-Polar-MMV Screening Library” (2021).

In this assay the test system is Trypanosoma brucei. The experiment in a line: Trypanosoma brucei 72 hour study. In kind it is functional, organism-based. Also noted: scale not given: in the data most compounds retested in dose-response had high values.

Screen size: about 66,000 compounds; about 960 (1.5%) showed an effect of 50% or more. What follows is part of a selection rich in strong results, with near analogues and random picks from the rest.

As for `Cc1cccc(C2CCCN2Cc2nc(N)nc(N(C)C)n2)c1C` (configuration not stated), the “Percent Effect” value (30 µM, 30.03 µM) is reported as 100.5%.
For `O=C(NCCN1CCCCC1)c1nc(-c2ccc3cc[nH]c3c2)no1`, the “Percent Effect” value (30 µM, 30.03 µM) is 29.87%.
As to `Cc1cccnc1NCCNC(=O)c1cnc(-c2cccs2)nc1O`, under “30 µM, 30.03 µM”, the “Percent Effect” value is given as -4.334%.
As to `O=C(O)C(F)(F)F.OCCN1CCOC2(CCCN(c3cccc(F)c3)C2)C1` (configuration not stated), the “Percent Effect” value (30 µM, 30.03 µM) is listed as 21.19%.
On the same count and under the same terms, then `COCc1cccc(C(=O)N2C[C@H]3CC[C@@H]2CN(Cc2cscn2)C3)n1`, with -49.27%.
On the same count and under the same terms, next, `CCCN1CCC(NC(=O)c2ccc(F)cc2I)CC1`: 80.53%; `Cn1nc(C(=O)NCc2ccccn2)c2c1CCS(=O)(=O)C2`: 63.28%.
As for `CCN(CC)c1ccc(CNC(=O)N2CCC(C#N)CC2)cc1`, the “Percent Effect” value (30 µM, 30.03 µM) is listed as 36.77%.
Take `COC1CCN(C(=O)Cc2csc(-c3ncccn3)n2)CC1`: the “Percent Effect” value (30 µM, 30.03 µM) is reported as 9.896%.
In the case of `Cn1ncc2c1CCCC2NCc1cccnc1` (configuration not stated), under “30 µM, 30.03 µM”, the “Percent Effect” value was -8.249%.
As for `COCCNC(=O)N1CCCC1COc1ccccc1` (configuration not stated), the “Percent Effect” value (30.3 µM, […]) is on record as -9.999%.
The same measure, in the same setting: then `Cn1cccc1C(=O)N1C[C@H]2CN(Cc3cccc(F)c3)C[C@H]2C1.O=C(O)C(F)(F)F`, with -14.05%.
For `CCN(Cc1ccc(O)c(C(=O)O)c1)CC1CCOCC1`, for the setting “30 µM, 30.03 µM”, the “Percent Effect” value is recorded as -62.42%.
Still for that read-out and setting: then `Cc1ccc(C(=O)N2CCOCC2C(N)=O)c(F)c1` (configuration not stated), with -8.01%; and `CN(C(=O)Cc1ccc(NC(=O)NC2CCC2)cc1)c1ccccc1`, with -6.814%; and `CCc1ncc2c(n1)CN(Cc1cccc3c1OCCO3)CC2`, with -15.38%.
On to `Cl.c1ccc(CCNc2cccc(C3CCCNC3)n2)cc1` (configuration not stated), for which the “Percent Effect” value (30.3 µM, […]) is 66.04%.
Regarding `CC1N(c2cnn(C)c2)C(=O)COC12CCN(c1ccccn1)CC2.O=C(O)C(F)(F)F` (configuration not stated), the “Percent Effect” value (30.3 µM, […]) was -14.53%.
On to `CCOCC1CN(Cc2nccs2)Cc2nn(CC3CC3)cc21.O=C(O)C(F)(F)F` (configuration not stated), for which the “Percent Effect” value (30 µM, 30.03 µM) is recorded as -7.531%.
Take `CN(C)[C@@H]1CN(Cc2ccccn2)C[C@H]1c1cn(C)c2ccccc12.Cl`: the “Percent Effect” value (30.3 µM, […]) is recorded as 22.59%.
Regarding `Cc1ccc(C)c(OCc2nnc(SCC3CCCN(C)C3)o2)c1` (configuration not stated), where the note is “30.3 µM, […]”, the “Percent Effect” value is 77.52%.
On to `Cc1sc2c(C3CCCNC3)nc(Nc3cccc(F)c3)n2c1C.Cl` (configuration not stated), for which, under “30.3 µM, […]”, the “Percent Effect” value was found to be 100.1%.
The same measure, in the same setting: next, `O=C(O)C(F)(F)F.O=C(c1cscn1)N1CCc2c(COCC3CC3)cncc2C1`: -26.29%.
`COc1c(C2CCCN2C(=O)c2ccc(O)nc2)c(C)nn1C` (configuration not stated): for the setting “10 µM”, the “Percent Effect” value is -34.15%.
As to `COCCCN1CC2(CCN(C(=O)c3ncc(F)cc3F)CC2)CC1=O`, the “Percent Effect” value (30 µM, 30.03 µM) is -16.91%.
As to `Cl.O=C(NCc1ccc(F)cc1)N1CCN(CC(O)C2CC2)CC1` (configuration not stated), where the note is “30.3 µM, […]”, the “Percent Effect” value worked out at 2.371%.
For `Cc1nc[nH]c1CN1CCc2nc3scc(C)c3c(=O)n2CC1.Cl`, the “Percent Effect” value (30.3 µM, […]) is on record as -39.02%.
Still for that read-out and setting: next, `Fc1cccc(Oc2nccnc2C2CCN(C3CCOCC3)CC2)c1`: -17.84%; `CCn1nc(C)c(CN(CCCOC)Cc2ccccn2)c1C.O=C(O)CC(O)(CC(=O)O)C(=O)O`: -0.7195%.
For the compound `Cn1cc(CN2CCC3(CC2)NC(=O)CC3c2ccncc2)cn1.O=C(O)C(F)(F)F.O=C(O)C(F)(F)F` (configuration not stated), where the note is “30 µM, 30.03 µM”, the “Percent Effect” value was determined as 47.38%.
Consider `COc1ccc(S(=O)(=O)N2CCOC(Cn3ccnc3)C2)cc1.Cc1ccc(S(=O)(=O)O)cc1` (configuration not stated), for which, where the note is “30.3 µM, […]”, the “Percent Effect” value is -20.84%.
On to `CCc1ncc(C(=O)NCCN(C)S(C)(=O)=O)cn1`, for which the “Percent Effect” value (30 µM, 30.03 µM) came to 1.892%.
As for `CN(CCNC(=O)c1cnc(-c2ccccc2)nc1)S(C)(=O)=O`, for the setting “30 µM, 30.03 µM”, the “Percent Effect” value is recorded as 23.88%.
Still for that read-out and setting: then `CN(CCNC(=O)c1cnc(-c2ccncc2)nc1)S(C)(=O)=O`, with 61.08%.
In the case of `CN(C)C(=O)NCc1cc(=O)n2c(n1)CN(Cc1ccoc1)CCC2.O=C(O)C(F)(F)F`, the “Percent Effect” value (30 µM, 30.03 µM) is -46.36%.
Consider `Cc1nc(CN(C)C2CCN(CCn3cc(C#N)cn3)C2)no1` (configuration not stated), for which the “Percent Effect” value (30.3 µM, […]) is listed as -2.287%.
Regarding `Cc1cccc(OCCC(=O)N(C)CCNS(C)(=O)=O)c1C`, for the setting “30 µM, 30.03 µM”, the “Percent Effect” value was 57.14%.
For `Cc1cccc(OCCC(=O)N(C)CC(C)C#N)c1C` (configuration not stated), under “30 µM, 30.03 µM”, the “Percent Effect” value was found to be 9.501%.
With `Cc1cccc(OCCC(=O)N(C)CCC#N)c1C`, for the setting “30 µM, 30.03 µM”, the “Percent Effect” value was found to be 43.96%.
In the case of `Cc1ccc(-n2cccn2)cc1S(=O)(=O)N1C[C@@H]2CC[C@H](C1)N(C)C2`, the “Percent Effect” value (30 µM, 30.03 µM) amounted to 75.01%.
Same read-out and setting: next, `COc1ccc(-n2cccn2)cc1S(=O)(=O)N1C[C@H](C2CC2)[C@@H](N)C1`: 27.88%; `Cc1ccc(-n2cccn2)cc1S(=O)(=O)N1C[C@H](C2CC2)[C@@H](N)C1`: 17.94%; `COc1ccc(N2Cc3nc(=O)n(C(C)C)n3C2=O)cc1`: -34%.
In the case of `CCN1CC2(CC1=O)CN(Cc1ccncc1)CCN(C(=O)C(C)C)C2.O=C(O)C(F)(F)F.O=C(O)C(F)(F)F` (configuration not stated), under “30 µM, 30.03 µM”, the “Percent Effect” value is recorded as -22.83%.
`O=C(NCCc1nnc2n1CCC2)N1CCC2(CCCCC2)C1`: the “Percent Effect” value (30.3 µM, […]) is recorded as -13.71%.
On the same count and under the same terms, then `O=C(NCc1nnc2n1CCC2)N1CCC2(CCCCC2)CC1`, with -3.097%.
For `O=C(NCCc1nnc2n1CCCCC2)N1CCC2(CCCC2)CC1`, the “Percent Effect” value (30.3 µM, […]) is given as 99.8%.
